The term inhibition denotes the drop in the measured response relative to a control, in per cent.

SMILES strings stand for the structures. The source made the active and inactive calls.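 The calls were made as follows, unless noted: active = mean inhibition over 43.08%, the solvent-only control mean plus 3 SD; inactive = the rest.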 Numbered stars: 1 amine (or outer) side, 2 acyl side, 3 side chain; on linkers, the order of the positions; unused ones are H or OH. Bridge positions count the residues as written; N and C are the ends. Square brackets hold non-standard residues; d marks the D form. Peptide text beside a SMILES is read from it. ξ: configuration not given here. X1 = CC[C@H](CCC[C@@H](O)[C@@H](C)C(=O)O[C@H](C)[C@@H](C)C/C=C(C)/C(=C\C(=O)[*:1])OC)O[*:2]; NMeξIle = CC[C@H](C)C(NC)C(=O)O; NMeV = CN[C@H](C(=O)O)C(C)C; NMeS = CN[C@@H](CO)C(=O)O

This is an account of results in PubChem BioAssay.

In one assay the target is Nuclear receptor coactivator 3 (Homo sapiens) (UniProt Q9Y6Q9). Kind of assay: SRC3 coactivator transcriptional activity inhibitors, confirmation, cell-based, luminescence, quadruplicate (AID 588792).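 Also: 0% = DMSO treated cells and 100% = gossypol at 36 µM.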 To be noted: HEK293 GAL4-SRC3 luciferase reporter, at 3.6 µM, active compounds read high. A general note: A reporter such as luciferase makes a cellular process visible.
Nuclear receptor coactivator 3 (Homo sapiens), sequence (Q9Y6Q9 whole entry, looked up, the tested form may be a part): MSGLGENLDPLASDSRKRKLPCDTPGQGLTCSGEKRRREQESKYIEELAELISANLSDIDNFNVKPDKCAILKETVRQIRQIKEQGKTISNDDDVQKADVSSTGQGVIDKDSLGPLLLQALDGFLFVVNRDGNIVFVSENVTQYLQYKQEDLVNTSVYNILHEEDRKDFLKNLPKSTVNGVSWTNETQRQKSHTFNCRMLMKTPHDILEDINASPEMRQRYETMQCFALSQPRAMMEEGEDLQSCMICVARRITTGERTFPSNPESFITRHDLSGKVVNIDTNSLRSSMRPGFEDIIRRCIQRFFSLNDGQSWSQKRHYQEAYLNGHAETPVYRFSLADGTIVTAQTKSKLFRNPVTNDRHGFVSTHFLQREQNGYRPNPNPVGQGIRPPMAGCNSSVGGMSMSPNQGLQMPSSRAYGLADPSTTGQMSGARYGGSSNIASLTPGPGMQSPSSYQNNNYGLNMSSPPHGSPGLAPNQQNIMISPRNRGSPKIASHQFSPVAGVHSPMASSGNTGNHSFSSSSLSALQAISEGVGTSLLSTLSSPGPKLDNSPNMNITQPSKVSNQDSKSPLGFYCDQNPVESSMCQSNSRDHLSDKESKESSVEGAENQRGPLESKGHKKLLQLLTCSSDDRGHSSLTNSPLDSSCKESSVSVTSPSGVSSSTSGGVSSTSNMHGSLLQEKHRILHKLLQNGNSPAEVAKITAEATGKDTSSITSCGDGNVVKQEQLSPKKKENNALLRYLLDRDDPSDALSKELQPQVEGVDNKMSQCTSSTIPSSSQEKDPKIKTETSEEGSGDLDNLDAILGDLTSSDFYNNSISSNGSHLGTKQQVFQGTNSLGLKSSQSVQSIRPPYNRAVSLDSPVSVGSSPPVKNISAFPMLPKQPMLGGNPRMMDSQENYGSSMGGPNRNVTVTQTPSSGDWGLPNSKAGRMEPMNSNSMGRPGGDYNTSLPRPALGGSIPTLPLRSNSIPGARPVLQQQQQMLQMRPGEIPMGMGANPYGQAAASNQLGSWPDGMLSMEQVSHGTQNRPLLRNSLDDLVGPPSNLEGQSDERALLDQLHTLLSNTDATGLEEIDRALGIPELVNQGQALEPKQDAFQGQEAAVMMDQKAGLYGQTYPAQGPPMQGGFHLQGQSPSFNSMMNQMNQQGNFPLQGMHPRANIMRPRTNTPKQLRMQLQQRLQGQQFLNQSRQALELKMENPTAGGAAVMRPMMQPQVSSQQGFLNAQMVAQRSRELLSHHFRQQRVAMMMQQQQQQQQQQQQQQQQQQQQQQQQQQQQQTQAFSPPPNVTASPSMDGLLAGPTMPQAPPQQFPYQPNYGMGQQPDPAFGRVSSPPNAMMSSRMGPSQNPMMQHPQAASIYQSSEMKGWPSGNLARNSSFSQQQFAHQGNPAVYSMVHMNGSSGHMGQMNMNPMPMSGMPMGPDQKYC
Regarding `CCC1(O)C(=O)OCc2c1cc1n(c2=O)Cc2cc3c(N)cccc3nc2-1` (stereo not given), the inhibition was 89.6% (active).
The same measure, in the same setting: as for `CCCOC(c1ccccc1)(c1ccc(C(F)(F)F)cc1)C(Oc1nc(C)cc(C)n1)C(=O)O` (stereo not given), the figure is 51.2% (active).
The same measure, in the same setting: as for `N=c1c2c(n(Cc3ccc(F)cc3)c3c1CCC3)CCC2`, the figure is 25.9% (inactive); as for `Cc1cc(/C=N/n2cnnc2)c(C)n1-c1ccc(OCc2ccc(Cl)cc2Cl)cc1`, 19.7% (inactive); as for `CCN(CC)c1ccc2nc3ccc(N)cc3[n+](-c3ccccc3)c2c1`, 81.2% (active).
Still for that read-out and setting: as for `Cc1ccc2[nH]c3nc(N/N=C/c4cccc(O)c4)nnc3c2c1`, the figure is 35.7% (inactive); as for `CCCC(=O)NC(c1ccccc1Cl)c1ccc2cccnc2c1O` (stereo not given), 55.3% (active); as for `CN(Cc1cnc2nc(N)nc(N)c2n1)c1ccc(C(=O)NC(CCC(=O)O)C(=O)O)cc1C(F)(F)F` (stereo not given), 60.4% (active).
Turning to `O=[N+]([O-])c1ccc(Sc2cccc[n+]2[O-])c2nonc12`, the inhibition was 98.7% (active).
Consider `COc1cc(C=NO)nc(-c2ccccn2)c1`, for which the inhibition was 78.2% (active).
Same read-out and setting: as for `COc1ccc(Cn2c(-c3ccc(C)cc3)c[n+]3ccccc23)cc1`, the figure is 35.9% (inactive); as for `Cc1ccc(S(=O)(=O)/N=C2\C=C(Nc3ccc(O)cc3)C(=O)c3ccccc32)cc1`, 91.8% (active).
The same measure, in the same setting: as for `CC[n+]1c(C=C2C=C(C)OC(C)=C2)sc2ccccc21`, the figure is 42.2% (inactive); as for `CCCCCn1c2c(c(=N)c3ccccc31)CCC2`, 45.1% (active); as for `CCOc1ccccc1O[C@H](c1ccccc1)[C@H]1CNCCO1`, 3.48% (inactive).
Regarding `COC(=O)C1=C(CN2CCCc3ccccc32)NC(=O)NC1c1ccc(F)cc1` (stereo not given), the inhibition was 65.7% (active).
On to `CC(=NNC(=S)Nc1cccc(C)c1)c1ccccn1`, for which the inhibition was 65.8% (active).
Same read-out and setting: as for `CC(C)(C)N(Cc1ccc2c(c1)OCO2)C(=O)/C=C\S(=O)c1ccccc1` (stereo not given), the figure is 45% (active).
Still for that read-out and setting: as for `COc1ccccc1-n1cc([C@@H]2C[C@H]3CN(c4ccccc4)C(=O)[C@]34CCCN24)cn1`, the figure is 53.1% (active); as for `COc1ccc2cc3cc(C(=O)Nc4cc(OC)c(OC)c(OC)c4)oc3nc2c1`, 37.1% (inactive); as for `CCCc1nc2c(=O)n(C)c(=O)nc-2n(C)n1`, 70.5% (active).
On the same count and under the same terms, as for `CC[C@@H]1CCC[C@@H](O)[C@@H](C)C(=O)O[C@H](C)[C@@H](C)C/C=C(C)/C(OC)=C\C(=O)N(C)C([C@@H](C)CC)C(=O)N(C)[C@@H](C(C)C)C(=O)N(C)[C@@H](COC)C(=O)N2CCC[C@H]2C(=O)N(C)[C@@H](C(C)C)C(=O)N2CCC[C@H]2C(=O)O1` (stereo not given in full) ([NMeξIle][NMeV][NMeS](Me)P[NMeV]P; linker N-C via X1), the figure is 79.9% (active).
For the compound `CC1(C)CC(N2CCN(Cc3ccccc3)CC2)=CC(=[N+]2CCCCC2)C1`, the inhibition is 30.2% (inactive).
The same measure, in the same setting: as for `Cc1ccc(-c2cc3cccc[n+]3cc2-c2ccc(C)cc2)cc1`, the figure is 72.3% (active).
The same measure, in the same setting: as for `CC(=O)NC(c1ccc(Cl)cc1)c1ccc2cccnc2c1O` (stereo not given), the figure is 83% (active); as for `CCN(CC)CCn1c2ccccc2c2cnc(N)c(C#N)c21`, 5.22% (inactive); as for `C(=NNc1ccc2ccccc2n1)c1ccccn1`, 60.6% (active).
Consider `CN(C)CCNc1ccc(CO)c2oc3ccc(O)cc3c(=O)c12`, for which the inhibition is 4.57% (inactive).
On the same count and under the same terms, as for `CCCCCc1ccc(OCCC[n+]2ccccc2)c(CCCCC)c1`, the figure is 45.8% (active); as for `COc1ccc(CCNc2ncnc3c2oc2ccccc23)cc1OC`, 15.8% (inactive); as for `COc1ccccc1C(=O)Nc1nc2ccccc2s1`, 85.4% (active).
Still for that read-out and setting: as for `CC(NNC(=S)N1CCN(c2ccccn2)CC1)c1nccc2ccccc12` (stereo not given), the figure is 61.5% (active); as for `COc1cc(NS(C)(=O)=O)ccc1Nc1c2ccccc2nc2ccccc12`, 63.6% (active); as for `CN(C)c1cc[n+](CC(=O)c2ccc(-c3ccccc3)cc2)cc1`, 35.6% (inactive).
The same measure, in the same setting: as for `Cc1ccc2ccc3cccnc3c2n1`, the figure is -1.81% (inactive); as for `CC1=NN(c2nc3ccccc3[nH]2)C(=O)C1Cc1ccccc1` (stereo not given), 53.5% (active); as for `N=c1c2c(-c3ccccc3)c(-c3ccccc3)n(Cc3ccccc3)c2ncn1CCO`, 26.6% (inactive).
Consider `COc1cccc(Cn2c(NCc3cccnc3)nc3c2c(=O)n(C)c(=O)n3C)c1`, for which the inhibition was 50.8% (active).
Same read-out and setting: as for `CC(C)(O)C#Cc1ccc([C@@H]2C[C@H]3CN(c4ccccc4)C(=O)[C@]34CCCN24)s1`, the figure is 42.9% (inactive); as for `O=C(N/N=C(\c1ccccc1)c1cccnc1)c1cccc(F)c1`, 37.5% (inactive).

A further assay concerns transactivating tegument protein VP16 (Human herpesvirus 1), Gal4-VP16 luciferase reporter. Kind of assay: VP16 transactivation inhibitors, counter-screen for SRC3 inhibitor project, cell-based, luminescence, high throughput (AID 588794; in the data active = inhibition above about 30%). To be noted: mammalian cells, VP16-driven luciferase reporter luminescence; at 3.6 µM; active compounds read high. For orientation: Counterscreens check selectivity or assay interference.
Take `CCC1(O)C(=O)OCc2c1cc1n(c2=O)Cc2cc3c(N)cccc3nc2-1` (stereo not given): the inhibition was 77.9% (active).
On the same count and under the same terms, as for `CCCOC(c1ccccc1)(c1ccc(C(F)(F)F)cc1)C(Oc1nc(C)cc(C)n1)C(=O)O` (stereo not given), the figure is 67% (active); as for `N=c1c2c(n(Cc3ccc(F)cc3)c3c1CCC3)CCC2`, 42.9% (active); as for `Cc1cc(/C=N/n2cnnc2)c(C)n1-c1ccc(OCc2ccc(Cl)cc2Cl)cc1`, 43.4% (active).
Same read-out and setting: as for `CCN(CC)c1ccc2nc3ccc(N)cc3[n+](-c3ccccc3)c2c1`, the figure is 79.9% (active); as for `Cc1ccc2[nH]c3nc(N/N=C/c4cccc(O)c4)nnc3c2c1`, 54.6% (active).
Same read-out and setting: as for `CCCC(=O)NC(c1ccccc1Cl)c1ccc2cccnc2c1O` (stereo not given), the figure is 47.8% (active); as for `CN(Cc1cnc2nc(N)nc(N)c2n1)c1ccc(C(=O)NC(CCC(=O)O)C(=O)O)cc1C(F)(F)F` (stereo not given), 7.16% (inactive).
As to `O=[N+]([O-])c1ccc(Sc2cccc[n+]2[O-])c2nonc12`, the inhibition is 95.4% (active).
Still for that read-out and setting: as for `COc1cc(C=NO)nc(-c2ccccn2)c1`, the figure is 43.5% (active); as for `COc1ccc(Cn2c(-c3ccc(C)cc3)c[n+]3ccccc23)cc1`, 52.1% (active); as for `Cc1ccc(S(=O)(=O)/N=C2\C=C(Nc3ccc(O)cc3)C(=O)c3ccccc32)cc1`, 83.1% (active).
As for `CC[n+]1c(C=C2C=C(C)OC(C)=C2)sc2ccccc21`, the inhibition is 67.2% (active).
The same measure, in the same setting: as for `CCCCCn1c2c(c(=N)c3ccccc31)CCC2`, the figure is 61.1% (active); as for `CCOc1ccccc1O[C@H](c1ccccc1)[C@H]1CNCCO1`, -0.26% (inactive).
Still for that read-out and setting: as for `COC(=O)C1=C(CN2CCCc3ccccc32)NC(=O)NC1c1ccc(F)cc1` (stereo not given), the figure is 32.3% (active); as for `CC(=NNC(=S)Nc1cccc(C)c1)c1ccccn1`, 67.1% (active); as for `CC(C)(C)N(Cc1ccc2c(c1)OCO2)C(=O)/C=C\S(=O)c1ccccc1` (stereo not given), 38.2% (active).
On to `COc1ccccc1-n1cc([C@@H]2C[C@H]3CN(c4ccccc4)C(=O)[C@]34CCCN24)cn1`, for which the inhibition is 38% (active).
On the same count and under the same terms, as for `COc1ccc2cc3cc(C(=O)Nc4cc(OC)c(OC)c(OC)c4)oc3nc2c1`, the figure is 33.5% (active).
As to `CCCc1nc2c(=O)n(C)c(=O)nc-2n(C)n1`, the inhibition is 66.6% (active).
On the same count and under the same terms, as for `CC[C@@H]1CCC[C@@H](O)[C@@H](C)C(=O)O[C@H](C)[C@@H](C)C/C=C(C)/C(OC)=C\C(=O)N(C)C([C@@H](C)CC)C(=O)N(C)[C@@H](C(C)C)C(=O)N(C)[C@@H](COC)C(=O)N2CCC[C@H]2C(=O)N(C)[C@@H](C(C)C)C(=O)N2CCC[C@H]2C(=O)O1` (stereo not given in full) ([NMeξIle][NMeV][NMeS](Me)P[NMeV]P; linker N-C via X1), the figure is 86.5% (active); as for `CC1(C)CC(N2CCN(Cc3ccccc3)CC2)=CC(=[N+]2CCCCC2)C1`, 50.7% (active); as for `Cc1ccc(-c2cc3cccc[n+]3cc2-c2ccc(C)cc2)cc1`, 53.5% (active).
Same read-out and setting: as for `CC(=O)NC(c1ccc(Cl)cc1)c1ccc2cccnc2c1O` (stereo not given), the figure is 79.9% (active); as for `CCN(CC)CCn1c2ccccc2c2cnc(N)c(C#N)c21`, 35.2% (active).
As for `C(=NNc1ccc2ccccc2n1)c1ccccn1`, the inhibition was -12% (inactive).
As to `CN(C)CCNc1ccc(CO)c2oc3ccc(O)cc3c(=O)c12`, the inhibition was 31% (active).
In the case of `CCCCCc1ccc(OCCC[n+]2ccccc2)c(CCCCC)c1`, the inhibition was 60.7% (active).
Same read-out and setting: as for `COc1ccc(CCNc2ncnc3c2oc2ccccc23)cc1OC`, the figure is 34.9% (active).
Same read-out and setting: as for `COc1ccccc1C(=O)Nc1nc2ccccc2s1`, the figure is 79.6% (active); as for `CC(NNC(=S)N1CCN(c2ccccn2)CC1)c1nccc2ccccc12` (stereo not given), 54.2% (active).
`COc1cc(NS(C)(=O)=O)ccc1Nc1c2ccccc2nc2ccccc12`: the inhibition is -6.87% (inactive).
As to `CN(C)c1cc[n+](CC(=O)c2ccc(-c3ccccc3)cc2)cc1`, the inhibition was 57.6% (active).
Still for that read-out and setting: as for `Cc1ccc2ccc3cccnc3c2n1`, the figure is 18.9% (inactive); as for `CC1=NN(c2nc3ccccc3[nH]2)C(=O)C1Cc1ccccc1` (stereo not given), 68% (active).
As for `N=c1c2c(-c3ccccc3)c(-c3ccccc3)n(Cc3ccccc3)c2ncn1CCO`, the inhibition was 61% (active).
Take `COc1cccc(Cn2c(NCc3cccnc3)nc3c2c(=O)n(C)c(=O)n3C)c1`: the inhibition is 41.3% (active).
The same measure, in the same setting: as for `CC(C)(O)C#Cc1ccc([C@@H]2C[C@H]3CN(c4ccccc4)C(=O)[C@]34CCCN24)s1`, the figure is 41.9% (active); as for `O=C(N/N=C(\c1ccccc1)c1cccnc1)c1cccc(F)c1`, 31.2% (active).
